Test results reported in PubChem BioAssay (NCATS).
Results filed as inconclusive are left out. Calls of active or inactive are those of the source. The call rests on the fitted dose curve; in most records, active means well fitted curve in the direction sought with a large enough effect; inconclusive means small, poorly fitted or top-dose-only effect, or another doubt; inactive means no such curve, though single readings can be large; an effect the other way counts as inactive or inconclusive. Square brackets hold non-standard residues; d marks the D form. Peptide text beside a SMILES is read from it. * marks the point of attachment. ξ: configuration not given here. Hexanoyl = CCCCCC(=O)*; ξL = CC(C)CC(N)C(=O)O

assay: HEK293 24hr Apoptosis Induction qHTS against the NCATS CANVASS Library (AID 1347359); conditions: HEK293 caspase-3/7 activation, Caspase-Glo luminescence; series mostly up to 46.1 µM; activation: at the top concentration
Procedure, shortened: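 Caspase-3/7 activation measured as luminescence from the DEVD-based Caspase-Glo reagent, 15 min at room temperature, following 24-hour compound treatment of HEK293 cells.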
Further: 0% is about no effect.

activation, inactive:
C=C1[C@@]2(C)CC3C4(C)CCC(O)C(C)(C)C4CCC3(C)[C@]1(C(=O)OC)C(=O)C(C)(O)C2=O (stereo not given in full) 1.17%, CC(C)=CCC[C@]1(C)[C@H]2CC(=O)[C@@]3(CO3)[C@@H]1C2 -7.05%, CCCCCC(=O)N[C@@H](CC(C)C)C(=O)N[C@H](C=O)CCC(=O)O (Hexanoyl-Leu-Glu-aldehyde) -4.45%, COc1ccc([C@@H]2c3cc4c(cc3C(=O)C(C)C2C)OCO4)cc1OC (stereo not given in full) 0.416%, CC1(C)CC[C@]2(CO)CC[C@]3(C)C(=CCC4[C@@]5(C)CC[C@H](O)C(C)(C)C5CC[C@]43C)C2C1 (stereo not given in full) -7.17%

assay: HPAF-II 18hr Apoptosis Induction qHTS against the NCATS CANVASS Library (AID 1347360); conditions: HPAF-II caspase-3/7 luminescence; series mostly up to 46.1 µM; caspase activation: at the top concentration
Procedure, shortened: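 Caspase-Glo 3/7 luminescence (DEVD substrate) after 15 min RT; HPAF-II, 500 cells/well, 18 h compound exposure at 37 degrees C, qHTS series; doxorubicin control 0.1nM - 4uM.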

Caspase activation, inactive:
CC(=O)N[C@H](C)c1nc(/C=C/C=C/C(=O)CC2CC(=O)CC[C@]2(C)O)cs1 (stereo not given in full) -1.04%, CN1C(=O)C(=O)N2C(=C[C@]3(c4c[nH]c5ccccc45)c4ccccc4N[C@H]23)C1=O 0.671%, CN1CC[C@]23c4ccccc4N[C@H]1[C@]21CCN(C)[C@H]3Nc2ccccc21 -2.85%, C/C=C1/C2=CCCN3C(=O)O[C@H]([C@H]1O)[C@H]23 -1.05%, O=C1CC(c2ccc(O)cc2)Oc2ccccc21 (stereo not given) -9.19%, COc1c(O)cc(O)c2c(=O)cc(-c3ccccc3)oc12 2.34%, COC1C(C)OC(OCC23C[C@@H]4[C@H](C)CC[C@H]4C4(C=O)CC2C=C(C(C)C)C34C(=O)O)[C@@H](O)[C@H]1O (stereo not given in full) 3.44%, CN1CC[C@@]2([C@@]34CCN(C)[C@@H]3Nc3ccccc34)c3ccccc3N[C@@H]12 1.01%, COc1ccc(-c2oc3cc(OC)cc(OC)c3c(=O)c2O)cc1 1.35%, CC[C@@H](C)[C@H]1NC(=O)C(CC(C)C)NC(=O)[C@@H](CC(C)C)NC(=O)[C@H](Cc2c[nH]c3ccccc23)NC(=O)CNC(=O)[C@@H](CC(N)=O)NC1=O (stereo partly drawn) (cyclo(GW[dL][ξL][dI][dN])) -2.9%, Cc1cc(O)cc2c1C(=O)c1c(O)cc(O)cc1C2=O 1.7%, C=C(Cl)[C@](Cl)(CBr)CC[C@@H](Br)C(C)(C)Cl 3.35%, C=C(C)C(=O)O[C@H]1C[C@@]2(C)OC(=CC2=O)/C(C)=C\[C@H]2OC(=O)C(=C)[C@H]12 -5.52%, C=C[C@]1(C)CC[C@@H]([C@H](C)C(=O)CC=C(C)C)O1 -2.62%, CC[C@@H]1C[C@@]2(CC)OC(=O)[C@@]3(CC)[C@H](CC)[C@@H]1[C@@H]23 -1.39%, [C-]#[N+][C@@]12C(=O)[C@@H]3[C@@H](O[C@@]4(C(=O)N(C)c5cccc1c54)C3(C)C)C(=O)[C@@]2(C)C=C 1.8%, COC(=O)c1cccc2oc(-c3cccc4oc(-c5c(C)cccc5O)nc34)nc12 1.91%, C[C@@]12CCC[C@@](C)(C(=O)OP(=O)(O)OC[C@H]3O[C@@H](n4cnc5c(N)ncnc54)[C@H](O)[C@@H]3O)[C@H]1C[C@@H](O)[C@@]13C[C@@H](CC[C@@H]21)[C@](C)(O)C3 1.59%, CCC(C)=C1OC(=O)[C@H](C)[C@H](O)[C@H](Cc2cccnc2)NC(=O)C(NC(=O)c2ncccc2O)C(C)OC1=O (stereo not given in full) -1.6%, C[C@@]12CCC[C@@](C)(C(=O)O)[C@H]1CC[C@@]13C[C@@H](CC[C@H]12)[C@](C)(O)C3 2.69%, O=C1OC(CCO)c2cccc(O)c21 (stereo not given) -1.06%, C=C1C[C@]23C=CC(=O)[C@@](C)(CCCC(C)C(=O)N[C@@H](CO)C(=O)O)[C@@H]2C[C@@H]1CC3 (stereo not given in full) 1.86%, COc1cc2ccc(=O)oc2c(O)c1O[C@@H]1O[C@H](CO)[C@@H](O)[C@H](O)[C@H]1O -2.53% [at 27.5 µM], C/C(=C\[C@@H](C)CC/C=C/CC/C=C/C(=O)O)[C@@H](O)[C@H](C)C(=O)CCCC1CC(=O)NC(=O)C1 2.5%, CO[C@@H](C[C@@H](C)[C@@H](O)/C=C/C=C/CNC(=O)C(C)(C)[C@H](O)\C(C)=C/C=C\C=C\Cc1cnco1)[C@]1(O)[C@@H](C)C(=O)N(C)[C@@]12COC2=O 4.62%, O=C1CC(c2ccc(O)cc2)Oc2cc(O)cc(O)c21 (stereo not given) -1.5%, O=C1CC(c2ccc(O)cc2)Oc2cc(O)ccc21 (stereo not given) -1.48%, CN1CC[C@@]23c4ccccc4N[C@@H]1[C@@]21CCN(C)[C@@H]3Nc2ccccc21 0.705%, C[C@@]12CCC[C@@](C)(C(=O)O)[C@H]1C[C@@H](O)[C@@]13C[C@@H](CC[C@@H]21)[C@](C)(O)C3 -2.6%, O=Cc1ccc2n1C[C@]1(OC2)O[C@H](CO)[C@@H](O)[C@@H]1O -1.12%
